Records with an inconclusive call do not appear. Unmarked numbers belong to inactive results. Calls of active or inactive are those of the source. Calls follow the shape of the dose curve; as a rule, active = well fitted inhibition curve with a large enough effect in the repeat runs; inconclusive = weak or mixed curves; inactive = no such curve, though single readings can be large or run the other way.
Molecular target: Cytochrome P450 2D6 (Homo sapiens) (UniProt P10635)
Assay: Cytochrome P450 Family 2 Subfamily D Member 6 (CYP2D6) small molecule antagonists: luciferase reporter qHTS assay (AID 1671196); also: nearly all actives have a fitted effect of over 50% in size
Conditions: P450-Glo CYP2D6 enzyme assay, luciferin luminescence, 1 h; series mostly up to 115 µM; activity change, negative = inhibition: at the top concentration
Excerpt: U.S. Tox21 Program National Center for Advancing Translational Sciences [NCATS] U.S. Environmental Protection Agency [EPA] National Institutes of Environmental Health Sciences [NIEHS] National Toxicology Program [NTP] U.S. Food and Drug Administration [FDA] Tox21 Assay Overview: Cytochrome P450 (CYP) enzymes are membrane-bound hemeproteins that play a key role in metabolism of drugs and xenobiotics. Evaluation of the effect of chemicals on CYP isozymes is useful to minimize the adverse drug reactions and toxicities in drug development process. Tox21 chemicals were tested for their effect on CYP enzyme activities by using P450-Glo (TM) screening systems (Promega Corporation, Madison, WI). These systems provide a luminescent method containing proluciferin substrates and are converted to luciferin products by CYP isozymes. The luciferin products formed are detected with a luciferin detection reagent, and the amount of light produced is proportional to CYP activity. P450-Glo (TM) CYP2D6 screening system (Catalog. No. V9890) was used to detect the compounds that interfere in CYP2D6 activity.
Tox21 Assay Protocol Summary: Two ul of enzyme-substrate mix was dispensed into medium binding white/solid 1536-well plates (Greiner Bio-One North America Inc., Monroe, NC) using a BioRaptr Flying Reagent Dispenser (FRD, Beckman Coulter, Brea, CA). […] The assay plates were incubated at room temperature for 10 min. Then 2 ul of NADPH regeneration solution was added to each well of the assay plates using an FRD and incubated at room temperature for 1 h. The reaction was stopped by adding 4 ul of detection reagent using an FRD and after 20 min incubation at room temperature the luminescence signal was measured using a ViewLux plate reader (Perkin Elmer, Shelton, CT). Data were expressed as relative luminescence units.
% is scaled to controls: 0 for no effect and ±100 for the full control effect; potency is read from the fitted curve at half-maximal effect.

Sequence of Cytochrome P450 2D6 (Homo sapiens) (P10635 whole entry, looked up): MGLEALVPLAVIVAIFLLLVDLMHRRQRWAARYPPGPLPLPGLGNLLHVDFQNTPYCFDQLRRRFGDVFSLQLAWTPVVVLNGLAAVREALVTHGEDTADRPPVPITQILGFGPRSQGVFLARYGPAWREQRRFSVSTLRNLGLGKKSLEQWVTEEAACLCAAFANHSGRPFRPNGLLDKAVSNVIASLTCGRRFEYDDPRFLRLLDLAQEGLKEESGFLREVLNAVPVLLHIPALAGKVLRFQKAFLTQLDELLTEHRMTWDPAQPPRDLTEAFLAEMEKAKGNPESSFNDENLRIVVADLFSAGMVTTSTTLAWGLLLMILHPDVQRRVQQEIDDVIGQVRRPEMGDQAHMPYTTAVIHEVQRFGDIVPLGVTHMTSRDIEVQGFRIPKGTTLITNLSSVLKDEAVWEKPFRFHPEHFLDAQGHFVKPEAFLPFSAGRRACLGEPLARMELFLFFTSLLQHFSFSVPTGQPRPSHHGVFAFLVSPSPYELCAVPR

Row | SMILES | activity change, negative = inhibition | Potency
1 | COc1cc([N+](=O)[O-])ccc1N | -15.7% | –
2 | O=C(O)/C=C/c1ccccc1 | – | 39.9 µM (active)
3 | C=C(C)C(=O)OC | -7.62% | –
4 | Cc1cccc(NC(=S)N(C)C)c1 | -16.9% | –
5 | CCNC(=O)NCCCOc1cccc(CN2CCCCC2)c1 | – | 13.8 µM (active)
6 | C=CCOc1c(Br)cc(C(C)(C)c2cc(Br)c(OCC=C)c(Br)c2)cc1Br | 1.38% [at 53 µM] | –
7 | BrC/C=C/CBr | -5.12% [at 23.6 µM] | –
8 | CCCCC(CC)CNC(=O)CC(C)OC(=O)CCC(=O)O (stereo not given) | – | 17.4 µM (active)
9 | O=C(CN1CCN(Cc2ccc3c(c2)OCO3)CC1)N1c2ccccc2Sc2ccccc21 | – | 0.55 µM (active)
10 | COc1cc2c3cc1Oc1cc(ccc1O)C[C@@H]1c4c(cc(OC)c(O)c4Oc4ccc(cc4)C[C@@H]3N(C)CC2)CC[N+]1(C)C | -24.5% [at 53 µM] | –
11 | CCOC(=O)C(C)(C)C | 0.543% | –
12 | CC(=O)OCC(=O)[C@@]1(O)[C@H](OC(C)=O)C[C@H]2[C@@H]3CCC4=CC(=O)C=C[C@]4(C)[C@@]3(F)[C@@H](O)C[C@@]21C | -8.37% [at 53 µM] | –
13 | CC(C)C(=O)Nc1cccc(C(F)(F)F)c1 | 0.663% [at 53 µM] | –
14 | C=CCOc1cc(Cl)ccc1C(=O)NCCN(CC)CC | – | 0.275 µM (active)
15 | O=c1[nH]c(=O)c2[nH]c(=O)[nH]c2[nH]1 | -9.18% [at 10.5 µM] | –
16 | CC(=O)OC(C(=O)c1ccccc1)c1ccccc1 (stereo not given) | – | 35.7 µM (active)
17 | O=S(=O)(O)CCO | -8.43% | –
18 | CCCCCC(=O)OCC | 1.83% | –
19 | O=C1CC[C@H](C(=O)N2CCCCC2)N1 | -21.6% [at 53 µM] | –
20 | CC(C)C(=O)c1ccccc1 | -4.75% | –

Row | SMILES | activity change, negative = inhibition | Potency
21 | CC(=O)N(CC(O)CO)c1c(I)c(C(=O)NCC(O)CO)c(I)c(C(=O)NCC(O)CO)c1I (stereo not given) | 0.109% [at 53 µM] | –
22 | O=C1NC2NC(=O)NC2N1 (stereo not given) | -18.5% | –
23 | CCC1COC(=O)O1 (stereo not given) | -4.48% | –
24 | CC(C)=CC(C)(C)C | -4.22% | –
25 | CCc1nccnc1C | -5.84% | –
26 | CCC(=O)c1ccc(O)cc1 | -6.49% [at 53 µM] | –
27 | NS(=O)(=O)c1ccccc1OC(F)(F)F | -13.9% | –
28 | C=C[C@@H](C)CCC=C(C)C | -0.624% | –
29 | O=S(=O)(O)SSS(=O)(=O)O | -20.9% | –
30 | C[C@H](CCC(=O)NCC(=O)O)[C@H]1CC[C@H]2[C@@H]3[C@H](O)C[C@@H]4C[C@H](O)CC[C@]4(C)[C@H]3C[C@H](O)[C@]12C | -22.7% | –
31 | CCN(CCO)c1cccc(C)c1 | -25.4% | –
32 | O=c1[nH]c(=O)c2ccccc2o1 | 1.01% [at 53 µM] | –
33 | CNCc1ccccc1 | -91.8% [at 53 µM] | –
34 | COc1ccc(OC)c(NC(=O)CC(C)=O)c1 | – | 31.7 µM (active)
35 | C/C=C(\C)C(=O)OCC/C=C\CC | -0.464% | –
36 | CCC(O)C(C)(C)C (stereo not given) | -7.58% | –
37 | C=CCOCC(CO)(COCC=C)COCC=C | -24.7% [at 53 µM] | –
38 | Nc1cc(C(=O)O)ccc1Cl | -21.3% | –
39 | FC(F)(F)/C(=N\OCC1OCCO1)c1ccc(Cl)cc1 | -19.2% | –
40 | CCOC(=O)CC(CC(=O)OCC)(OC(C)=O)C(=O)OCC | -4.18% | –

From PubChem BioAssay (Tox21)
